Assay outcomes: PubChem, National Center for Advancing Translational Sciences (NCATS)
Pf growth 48h = inhibits P. falciparum growth in the first generation, 48 h; P. falciparum luciferase growth in erythrocytes, 48 h; Potency, µM (series often up to 28.7 µM), actives largely listed as inhibitors; 310,000 tested, 5.9% active; AID 504832
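Luminescence readout; reporter = integrated firefly luciferase in P. falciparum. RBC culture at 2% hematocrit, 0.1% parasitemia final, 37 C/5% CO2; decreased signal taken as growth inhibition.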
NS1 inh = influenza NS1 inhibition; 270,000 tested, 0.4% active; AID 2326; Potency, µM (titrated, usually from 46.1 µM); calls by dose curve; note: actives are rising curves; nearly all actives have a fitted effect of over 50% in size
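Compounds were scored for reversing the slow growth caused by influenza A NS1 in S. cerevisiae, measured by optical density at 600 nm. Assay medium contained 2% galactose at pH 6.0; NS1-free yeast of the same strain were the positive control.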
Cycloheximide cs = counter-screen hit for Shiga toxin inhibitors, cycloheximide; cell reporter, cycloheximide protein synthesis inhibition counterscreen; max response, %; 300,000 tested, 12% active; AID 2314; in the data active = max response mostly above about 13%, no sharp cut-off; inactive = mostly below about 14%; note: read at 38.3 µM for the half of the compounds with a filed dose
Shiga toxin inh = Shiga toxin inhibition; AID 2315; Vero cells, Shiga toxin protein synthesis inhibition reporter; 290,000 tested, 9.2% active; inhibition, % at 38.7 µM; in the data active = inhibition mostly above about 28%, no sharp cut-off; inactive = mostly below about 43%
Pf growth 96h = P. falciparum growth inhibition at 96 hour, primary screen for plastid delayed-death inhibitors; 320,000 tested, 6.9% active; Potency, µM (titrated, usually from 28.7 µM), hits mostly inhibitors; AID 504834; P. falciparum luciferase reporter growth, 96 h
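Luminescence readout: decreased luciferase signal marks inhibited growth of reporter-expressing P. falciparum in infected red cells (2% hematocrit, 0.05% parasitemia final), exposed to compound two generations (96 h, 37 C, 5% CO2).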
SARS PLP yeast = blocks SARS-CoV papain-like protease in a yeast assay | 330,000 tested, 0.19% active | Potency, µM (titrated, usually from 32.9 µM), usual class: activators | AID 485353 | S. cerevisiae expressing SARS-CoV PLpro, growth rescue; calls by dose curve; note: nearly all actives have a fitted effect of over 55% in size
Each line names hits and unclear results; the compound was inactive in the other large screens. In the library only some 21% were active in any assay of this set; here they are far more common. Unless noted, calls come from the whole dose curve; as a rule, active = well fitted inhibition curve with a large enough effect; inconclusive = small, poorly fitted or top-dose-only effect, or another doubt; inactive = no such curve, though single readings can be large or run the other way.

O=C(NCc1ccco1)c1cc2ccccc2o1	none
CC(C(=O)NC1CCCC1)N1C(=O)c2cccc3cccc1c23 (stereo unspecified)	Pf growth 48h inconclusive, Pf growth 96h 2.33µM
Cc1nc(NC(=O)c2ccccc2)nc2cc3c(cc12)OCO3	Cycloheximide cs 46.1, Shiga toxin inh 91.6
Cc1cc(C)n(C(=O)CNC(=O)c2ccc3c(c2)OCCO3)n1	Pf growth 96h 1.9µM
Cc1ccc(C)c(NC(=S)NC(NC(=O)Cc2cccc3ccccc23)C(Cl)(Cl)Cl)c1 (stereo unspecified)	Pf growth 96h 2.6µM (no result: Pf growth 48h)
Cn1c(CNC(=O)CNS(=O)(=O)c2ccc(F)cc2F)cc(=O)n(C)c1=O	none
CNc1nc(Cl)nc(NC(C)(C)C)n1	none
O=C(CCc1nnc(CCCCc2ccccc2)o1)NC1CCCC1	none
CCN1C(=O)[C@H]2[C@@H](c3ccc(-c4ccccc4)cc3)N[C@@](C)(C(=O)OC)[C@H]2C1=O	Pf growth 48h 9.3µM, Pf growth 96h inconclusive (no result: NS1 inh, Cycloheximide cs, Shiga toxin inh)
CC(C)(C)c1csc(NC(=O)CS(=O)(=O)c2ccccc2)n1	Cycloheximide cs 39, Shiga toxin inh 127
O=C(Nc1cc(Br)ccc1O)C1CC(c2ccccc2Cl)=NO1 (stereo unspecified)	Pf growth 96h inconclusive
O=C(CC1Sc2ncnn2C1=O)Nc1ccccc1 (stereo unspecified)	Cycloheximide cs 17 (no result: Pf growth 48h)
COC(=O)c1sc(N)c(C(=O)OC)c1CSc1nnc(-c2ccccc2Cl)n1C	Pf growth 48h inconclusive, Pf growth 96h inconclusive
COc1ccc(-c2nn(C)c(=O)c3ccccc23)cc1CNC(=O)CN1CCOCC1	none (no result: Pf growth 48h, Cycloheximide cs, Shiga toxin inh, Pf growth 96h, SARS PLP yeast)
COc1cccc(CNC(=O)C2CSC3(C)CCC(=O)N23)c1 (stereo unspecified)	Pf growth 48h inconclusive (no result: NS1 inh, Cycloheximide cs, Shiga toxin inh)
O=C(N/N=C\c1cc2c(cc1Cl)OCO2)c1cccnc1	Pf growth 96h inconclusive
c1ccc(-c2nc(-c3cccnc3)cs2)cc1	Pf growth 48h inconclusive, Cycloheximide cs 46.1, Shiga toxin inh 51.6, Pf growth 96h inconclusive
CCOC(=O)C1C(=O)C=C(c2ccc(NS(C)(=O)=O)cc2)CC1c1ccco1 (stereo unspecified)	Pf growth 48h inconclusive, Pf growth 96h inconclusive
CCOc1ccc(C(=O)Nc2cc(-c3nc4ccccc4[nH]3)ccc2C)cc1[N+](=O)[O-]	Pf growth 48h inconclusive
COC(=O)C(Cc1ccc(OC(=O)c2ccccc2C)cc1)N1Cc2ccccc2C1=O (stereo unspecified)	Cycloheximide cs 33, Shiga toxin inh active
COc1ccc(Cl)cc1NS(=O)(=O)c1c(C)[nH]c(C)c1C(=O)N1CCCCC1	none
Cc1cccc(C(=O)N[C@H](C(=O)Nc2ccc(C)c(S(=O)(=O)N(C)C)c2)C(C)C)c1	Pf growth 48h inconclusive, Pf growth 96h inconclusive (no result: NS1 inh)
CC(C)CCn1cnc2c(oc3nc4c(cc32)CCCC4)c1=O	Cycloheximide cs 24.2
O=c1[nH]cnc2cc(-c3ccccc3)sc12	Cycloheximide cs 48, Shiga toxin inh 118, Pf growth 96h inconclusive
COc1ccc(Br)cc1C(=O)Nc1cccc(NC(=O)c2ccco2)c1	none
COc1ccc(Cn2c(C)nnc2-c2cnn(C)c2N)cc1	none (no result: NS1 inh)
COc1ccc(N2C(=O)NC(NC(=O)c3cccnc3)(C(F)(F)F)C2=O)cc1 (stereo unspecified)	Pf growth 96h inconclusive
CC(=O)c1cccc(N(C(=O)c2ccccn2)C(C(=O)NC2CCCCC2)c2cccs2)c1 (stereo unspecified)	Pf growth 48h 2.62µM, Pf growth 96h 1.65µM, SARS PLP yeast inconclusive
Nc1ccc2nc(SCC(=O)c3ccccc3)sc2c1	Cycloheximide cs 45.0, Shiga toxin inh 68.1, Pf growth 96h inconclusive
CCOC(=O)C1CCN(c2ncnc3nc[nH]c23)CC1	Pf growth 48h inconclusive, Pf growth 96h inconclusive
Cc1ccc(C(C)C)c(OCc2ccc(C(=O)N/N=C/c3ccc(C(=O)O)cc3)cc2)c1	Pf growth 48h inconclusive, Cycloheximide cs 11.3
CCCC(=O)c1c[nH]c(C(=O)NCCc2ccccn2)c1	Cycloheximide cs 15.8
Cc1ccc(Cl)cc1NC(=O)c1ccccc1OCC(=O)Nc1ccc(Cl)cc1	Pf growth 48h inconclusive, Pf growth 96h 9.3µM
